The supplement of paper PMC7156485
“And” between values parts separate entries of the source, which are not always exact repeats. Equal values may be shown once. ± gives the standard deviation of the averaged measurements.

Key:
Details in all cases: concentration: 10 µM; 24 h
HCC1569 [1] = test: cell number relative to DMSO (% of DMSO); higher = more cells (less growth inhibition / toxicity)
In short: (§1)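 H1.0 nuclear intensity or cell number is stated as percent of the plate control, based on the median of replicates, and HCC1569 values were smoothed for positional effects. These came from HCC1569 and TDF cells treated with compounds at 10 µM for 24 h at 37 °C in triplicate, then fixed in 3.7% formaldehyde and stained with a rabbit anti-H1.0 antibody, an AlexaFluor 647 secondary and DAPI.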

TDF [2] = test: as above
In short: as §1

TDF [3] = test: H1.0 immunofluorescence intensity relative to DMSO (% of DMSO); higher = stronger H1.0 induction, active = 120 or more
In short: as §1

HCC1569 [4] = test: H1.0 immunofluorescence intensity relative to DMSO (% of DMSO); higher = stronger H1.0 induction, active = 140 or more
In short: as §1
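Throughout, for H1.0 immunofluorescence intensity relative to DMSO: TDF is a line of transformed human dermal fibroblasts of mesenchymal origin.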
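Throughout, for cell number relative to DMSO: TDF denotes transformed human dermal fibroblasts of mesenchymal origin.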

Row | Compound | cell number (HCC1569 [1]) | cell number (TDF [2]) | H1.0 immunofluorescence intensity (TDF [3]) | H1.0 immunofluorescence intensity (HCC1569 [4])
1 | CCCCCC=CCC=CCC=CCCCCCCC(=O)O [8(Z), 11(Z), 14(Z)-Eicosatrienoic Acid] | 97.9 | 101 | 97.9 (inactive) | 98.7 (inactive)
2 | NC(Cc1ccc(O)c(O)c1)C(=O)O (stereo not drawn) [Levodopa] | 96.9 | 102 | 93.3 (inactive) | 96.9 (inactive)
3 | CN(C)CCC(c1ccc(Cl)cc1)c1ccccn1.O=C(O)C=CC(=O)O (racemic) | 96.1 | 107 | 103 (inactive) | 94.5 (inactive)
4 | CC1(C)C2CCC1(C(=O)O)C(=O)C2 (stereo not drawn) [Ketopinic acid] | 103 | 102 | 99.7 (inactive) | 88.3 (inactive)
5 | Cc1cc(C(C)(C)C)c(O)c(C)c1CC1=NCCN1.Cl [Oxymetazoline hydrochloride] | 104 | 107 | 93.9 (inactive) | 94.9 (inactive)
6 | Cc1cc(C)c(C=C2C(=O)Nc3ccccc32)[nH]1 | 102 | 108 and 105 | 94.2 (inactive) and 92.7 (inactive) | 115 (inactive) and 103 (inactive)
7 | COc1c2ccoc2cc2oc(=O)ccc12 [Bergapten] | 97.8 | 94 | 102 (inactive) | 99.9 (inactive)
8 | CNC(=C[N+](=O)[O-])NCCSCc1ccc(CN(C)C)o1.Cl [Ranitidine hydrochloride] | 101 | 113 | 91.6 (inactive) | 85.1 (inactive)
9 | O=C([O-])CCCc1ccccc1.[Na+] [Sodium Phenylbutyrate] | 103 | 106 | 96.4 (inactive) | 97.7 (inactive)
10 | CNCCC(Oc1ccccc1OC)c1ccccc1.Cl (stereo not drawn) [Nisoxetine.HCl] | 105 | 101 | 92.1 (inactive) | 109 (inactive)
11 | C=CCN1CCc2cc(O)c(O)cc2C(c2ccccc2)C1 (racemic) | 101 | 108 | 90.9 (inactive) | 101 (inactive)
12 | CC(C)(CCCCCCCCCCC(C)(C)CC(=O)O)CC(=O)O [3,3,14,14-tetramethylhexadecanedioic acid] | 102 | 97.7 | 96.6 (inactive) | 93.7 (inactive)
13 | C=C1CCC(O)CC1=CC=C1CCCC2(C)C1CCC2C(C)CCC(O)C(C)(C)O [24(R),25-Dihydroxyvitamin D3] | 105 | 98.9 | 101 (inactive) | 93.7 (inactive)
14 | NCC1OC(OC2C(N)CC(N)C(OC3OC(CO)C(O)C(N)C3O)C2O)C(N)CC1O (stereo not drawn) [Tobramycin (free base)] | 103 | 102 | 107 (inactive) | 106 (inactive)
15 | C=C(C)C1CC=C(C(=O)O)CC1 (stereo not drawn) [Perillic acid] | 102 | 98.7 | 96.4 (inactive) | 92.9 (inactive)
16 | CCCCCCCCC=CCCCCCCCCCC(=O)O [11(E)-Eicosenoic acid] | 102 | 101 | 101 (inactive) | 102 (inactive)
17 | O=C1NCCc2[nH]c(-c3ccncc3)cc21 [Cdc7/Cdk9 Inhibitor] | 58.9 | 35.3 | 111 (inactive) | 115 (inactive)
18 | CC(=O)c1ccc(S(=O)(=O)NC(=O)NC2CCCCC2)cc1 [Acetohexamide] | 105 | 107 | 102 (inactive) | 109 (inactive)
19 | CC(C)C1CCC(C(=O)NC(Cc2ccccc2)C(=O)O)CC1 (stereo not drawn) [Nateglinide] | 105 | 112 | 96.1 (inactive) | 102 (inactive)
20 | CN1CCN(c2nc3cc(C(F)(F)F)ccc3n3cccc23)CC1.O=C(O)C=CC(=O)O | 99.3 | 104 | 103 (inactive) | 113 (inactive)
21 | NC/C=C/C(=O)O [(E)-4-amino-2-butenoic acid] | 97.2 | 105 | 93.2 (inactive) | 99.6 (inactive)
22 | CNCCC(Oc1ccc(C(F)(F)F)cc1)c1ccccc1.Cl (stereo not drawn) [R-(-)-Fluoxetine hydrochloride] | 92 | 105 | 110 (inactive) | 117 (inactive)
23 | CCCCCC1OC1CC=CCC=CCC=CCCCC(=O)O (stereo not drawn) [14,15-Epoxyeicosatrienoic acid] | 103 | 112 | 103 (inactive) | 94.8 (inactive)
24 | Oc1cc(O)c2c(c1)OC(c1ccc(O)c(O)c1)C(O)C2 (single isomer, unassigned; (-)) [(-)-Epicatechin] | 102 | 106 | 100 (inactive) | 89.2 (inactive)
25 | Nc1nc(OCc2ccccc2)c2[nH]cnc2n1 [O6-benzylguanine] | 102 | 96.6 | 101 (inactive) | 95.8 (inactive)
26 | Cc1oc(-c2ccccc2)nc1CCC(=O)c1ccc(CC2SC(=O)[N-]C2=O)cc1.[Na+] (stereo not drawn) | 103 | 106 | 96.4 (inactive) | 102 (inactive)

Row | Compound | cell number (HCC1569 [1]) | cell number (TDF [2]) | H1.0 immunofluorescence intensity (TDF [3]) | H1.0 immunofluorescence intensity (HCC1569 [4])
27 | CCn1c(-c2nonc2N)nc2c(C#CC(C)(C)O)ncc(OCC3CCCNC3)c21 (stereo not drawn) | 72.9 | 71.5 | 103 (inactive) | 120 (inactive)
28 | O=C(C=CC=Cc1ccc2c(c1)OCO2)N1CCCCC1 [Piperine] | 100 | 97 | 96.8 (inactive) | 104 (inactive)
29 | CC(=O)c1ccc2c(c1)[C@H](NC(=O)c1ccc(F)c(Cl)c1)[C@H](O)C(C)(C)O2 | 97.4 | 98 | 104 (inactive) | 99.5 (inactive)
30 | CNc1ncnc2c1ncn2C1CC(OP(=O)([O-])O)C(COP(=O)([O-])O)O1.[NH4+].[NH4+] (stereo not drawn) | 104 | 100 | 95 (inactive) | 92.4 (inactive)
31 | Cc1nnc(SCC2=C(C(=O)[O-])N3C(=O)C(NC(=O)Cn4cnnn4)C3SC2)s1.[Na+] (stereo not drawn) [Cefazolin sodium] | 101 | 116 | 87.2 (inactive) | 89.5 (inactive)
32 | CCN1CCCC1CNC(=O)c1cc(S(N)(=O)=O)ccc1OC (racemic) | 106 | 118 | 98.8 (inactive) | 99.3 (inactive)
33 | CC12CCc3occc3C1CCC13CC(=O)C(CCC12)C3 (stereo not drawn) [16-Oxocafestol] | 101 | 97.5 | 97.4 (inactive) | 98.5 (inactive)
34 | C[N+](C)(C)CCOC(=O)CCC(=O)OCC[N+](C)(C)C.O.O.[Cl-].[Cl-] | 103 | 104 | 92.5 (inactive) | 102 (inactive)
35 | Cc1cc(C)c(S(=O)(=O)Nc2cccc(C(F)(F)F)c2)c(C)c1 | 99.3 | 90 | 105 (inactive) | 104 (inactive)
36 | CC12CCC3c4ccc(O)cc4CCC3C1CCC2O (stereo not drawn) [Estradiol] | 94.6 | 93.8 | 97.6 (inactive) | 121 (inactive)
37 | CC12C=CC(=O)C=C1CCC1C2C(O)CC2(C)C1CCC2(O)C(=O)CO (stereo not drawn) [Prednisolone] | 100 | 99.4 | 84.9 (inactive) | 115 (inactive)
38 | COc1cc2nc(N3CCN(C(=O)C4CCCO4)CC3)nc(N)c2cc1OC (stereo not drawn) [Terazosin] | 99.9 | 87.9 | 93.9 (inactive) | 98.2 (inactive)
39 | CNC1CC2OC(C)(C1OC)n1c3ccccc3c3c4c(c5c6ccccc6n2c5c31)C(=O)NC4O (stereo not drawn) | 20.4 | 8.22 | 139 (active) | 121 (inactive)
40 | CN1C(C(=O)Nc2ccccn2)=C(O)c2ccccc2S1(=O)=O [Piroxicam] | 102 ± 2.1 | 107 ± 3.5 | 96.9 (inactive) | 98.2 (inactive)
41 | CCCCCC=CCC=CCCCCCCCC(=O)O [Linoleic acid] | 102 | 101 | 105 (inactive) | 99.3 (inactive)
42 | CC(C)C(CO)Nc1nc(Nc2cc(N)cc(Cl)c2)c2ncn(C(C)C)c2n1 (stereo not drawn) | 60.6 | 45.9 | 111 (inactive) | 177 (active)
43 | CCCCCCCCCCCCC(O)C(=O)O (stereo not drawn) [2-Hydroxymyristic acid] | 103 | 103 | 95.6 (inactive) | 102 (inactive)
44 | CS(=O)(=O)O.CSc1ccc2c(c1)C(N1CCN(C)CC1)Cc1ccccc1S2 (stereo not drawn) [Methiothepin mesylate] | 91.1 | 102 | 111 (inactive) | 128 (inactive)
45 | O=C(NC(NC(=S)Nc1ccc(F)c([N+](=O)[O-])c1)C(Cl)(Cl)Cl)C(c1ccccc1)c1ccccc1 (stereo not drawn) [ATM/ATR Kinase Inhibitor] | 62.4 | 64.5 | 112 (inactive) | 179 (active)
46 | COc1ccc(-c2coc3cc(O)ccc3c2=O)cc1 [Formononetin] | 104 | 103 | 87.5 (inactive) | 80.9 (inactive)
47 | NS(=O)(=O)c1cc2c(cc1Cl)NC=NS2(=O)=O [Chlorothiazide] | 105 | 105 | 95.5 (inactive) | 94 (inactive)
48 | O=C1Nc2ccc(I)cc2C1=Cc1cc(Br)c(O)c(Br)c1 | 98.5 and 105 | 103 | 93.5 (inactive) and 85.7 (inactive) | 110 (inactive) and 83.8 (inactive)
49 | O=P(O)(O)C(Cl)(Cl)P(=O)(O)O [Clodronic acid] | 101 | 103 | 88.3 (inactive) | 102 (inactive)
50 | CCCCCC(=O)C=CC1C(O)CC(O)C1CC=CCCCC(=O)O (stereo not drawn) [15-keto-prostaglandin F2a] | 101 | 108 | 92.9 (inactive) | 103 (inactive)
51 | CC(=O)OCC(=O)[C@@]1(O)CC[C@H]2[C@@H]3CCC4=CC(=O)CC[C@]4(C)[C@@]3(F)[C@@H](O)C[C@@]21C | 103 | 103 | 80 (inactive) | 104 (inactive)
52 | Nc1ncnc2c1nc(Br)n2C1OC2COP(=O)([O-])OC2C1O.[Na+] (stereo not drawn) [8-Bromo-cAMP sodium] | 104 | 110 | 95.5 (inactive) | 90.3 (inactive)
